DRD3 antagonist: blocks the human D3 dopamine receptor; P35462; hit rate 2.5% among 360,000; max response, negative = inhibition, %; D3R cells, DiscoveRx beta-arrestin luminescence, antagonist mode; stronger effect = lower value; in the data active = max response below about -50%; inconclusive = no clear call, values can overlap the other calls; also: % is scaled to controls: 0 for no effect and ±100 for the full control effect
Target sequence (P35462 whole entry, looked up): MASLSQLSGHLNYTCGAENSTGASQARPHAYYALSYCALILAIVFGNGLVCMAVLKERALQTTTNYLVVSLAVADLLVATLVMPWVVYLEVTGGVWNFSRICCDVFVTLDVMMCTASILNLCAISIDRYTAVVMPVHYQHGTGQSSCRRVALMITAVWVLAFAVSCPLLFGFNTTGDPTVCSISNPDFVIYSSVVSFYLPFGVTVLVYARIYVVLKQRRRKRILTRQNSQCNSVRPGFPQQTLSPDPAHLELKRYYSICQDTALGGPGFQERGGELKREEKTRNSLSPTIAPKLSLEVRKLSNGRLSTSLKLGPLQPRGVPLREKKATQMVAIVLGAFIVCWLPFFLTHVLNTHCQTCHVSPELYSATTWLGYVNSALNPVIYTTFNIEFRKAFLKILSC
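Cells expressing the human receptor were seeded at 1500 cells/well, incubated overnight at 37 degrees C in 5% CO2, then exposed to library compounds with dopamine controls for 90 minutes at 37 degrees C before luminescent detection.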
DRD3 agonist: activates the human D3 dopamine receptor | D3R DiscoveRx beta-arrestin cells, luminescence, 90 min | max activation, % | hit rate 0.58% among 410,000 | AID 652048 | P35462; in the data active = max activation above about 30%; also: 0% is about no effect
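Agonist mode: compounds and dopamine controls were applied to plated cells for 90 min at 37 degrees C after an overnight attachment at 1500 cells/well. Luminescent read-out followed 30 - 60 minutes at room temperature with DiscoveRx detection reagent.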
GLP-1R agonist: agonists of human GLP-1 receptor. P43220. HEK293 GLP-1R CRE-luciferase, luminescence, 4-6 h; cells express a hypersensitive GLP-1R form. Potency, µM (titrated, usually from 45.6 µM), for the others: at the highest dose activation, hits mostly activators. hit rate 0.007% among 380,000. AID 624172; also: potency is read from the fitted curve at half-maximal effect; % of control where 0% means no effect
GLP1R inv ag: acts as inverse agonist at human GLP-1 receptor; HEK293 GLP-1R CRE-luciferase, luminescence, 24 h; GLP-1R form is constitutively active; Potency, µM (top dose mostly 38.3 µM), without a hit: top-dose activity change, negative = inhibition, actives largely listed as inhibitors; hit rate 1.6% among 410,000; also: potency is read from the fitted curve at half-maximal effect; % is scaled to controls: 0 for no effect and ±100 for the full control effect; nearly all actives have a fitted effect of over 55% in size
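Using stably transfected HEK293 (constitutively active GLP-1R, cAMP-luciferase reporter), compounds were incubated 24 hr and luciferase measured by luminescence.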
ClpP mod: qHTS Assay for Activators of ClpP. ATP-dependent Clp protease proteolytic subunit (Bacillus subtilis (strain 168)), P80244. purified B. subtilis ClpP, FRET peptide cleavage, 20 min. Potency, µM (doses to about 57.5 µM), inactives show at the top dose activity change, negative = active. hit rate 1.9% among 340,000. AID 651965, 2013; active = well fitted falling curve with a large enough effect; inconclusive = small, poorly fitted or top-dose-only effect; inactive = no such curve, though single readings can be large or run the other way; also: potency is read from the fitted curve at half-maximal effect; the source files actives as falling curves though it sought activators and does not explain the sign; nearly all actives have a fitted effect of over 65% in size
Target sequence (P80244 whole entry, looked up): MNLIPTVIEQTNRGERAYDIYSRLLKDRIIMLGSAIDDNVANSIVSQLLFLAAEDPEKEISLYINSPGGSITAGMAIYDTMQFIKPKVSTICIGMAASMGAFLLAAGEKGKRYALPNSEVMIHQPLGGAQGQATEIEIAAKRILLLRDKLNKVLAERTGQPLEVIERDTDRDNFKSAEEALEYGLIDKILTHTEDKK
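Purified B. subtilis ClpP, 10 microg/mL final in Tris/HCl pH8 with KCl, BSA, glycerol and Tween-20, cleaved an Abz/nitrotyrosine-quenched decapeptide. Fluorescence (ex 320, em 430) was read at 0 and 20 min at room temperature. Delta was normalized to 5.8 microM ADEP and DMSO/no-enzyme controls.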
HEK293 tox: cytotoxicity in counter-screen for GLP-1R inverse agonists; HEK293 cAMP-luciferase reporter cells, luminescence, 24 h; AID 624418; hit rate 0.13% among 410,000; Potency, µM (titrated, usually from 38.3 µM), without a hit: top-dose activity change, negative = inhibition, actives largely listed as inhibitors;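 also: loss of luciferase light is scored as toxicity; potency is read from the fitted curve at half-maximal effect; % is scaled to controls: 0 for no effect and ±100 for the full control effect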
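A 23 nL compound transfer followed 12 hours of cell culture at 37 deg C; exposure then lasted 24 hr. Luciferase assay detection reagent was dispensed and plates read for luminescence after a 12 min room-temperature wait.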
An asterisk follows results filed as active; ? = inconclusive; nt = not tested or not shown; ! = not active in a repeat. Shown are actives, neighbours in structure and some others; about 5.7% of the full set was active somewhere. Unless noted, calls follow the shape of the dose curve; as a rule, active = well fitted curve in the direction sought with a large enough effect; inconclusive = small, poorly fitted or top-dose-only effect, or another doubt; inactive = no such curve, though single readings can be large; an effect the other way counts as inactive or inconclusive.

SMILES	DRD3 antagonist	DRD3 agonist	GLP-1R agonist	GLP1R inv ag	ClpP mod	HEK293 tox
Cc1ccc(Cl)c(OCCN2CCCC(C)C2)c1 (stereo not drawn)	-68*	-8	8%	-12%	-1%	11%
COc1ccc(CNC(=O)c2cc3cc4ccc(C)cc4nc3o2)cc1	nt	6	0%	26%	-14%	-19%
CCNC(=S)Nc1ccc(N(c2ccccc2)C(C)C)cc1	-23	-13	4%	?	21%	-3%
COC(=O)c1cccc2c1NC(=O)C2=O	-75*	-14	12%	23%	nt	-1%
C=CCn1c(SCc2c(C)noc2C)nc2sc(C)c(C)c2c1=O	-16	35*	14%	0%	2%	-8%
Cc1nc2ccc([N+](=O)[O-])cc2c(=O)n1Cc1ccc(Cl)cc1	121	8	-3%	12%	1%	9%
Cc1ccc(CNC(=O)CCCn2c(=O)c3ccccc3n(Cc3ccc(Cl)cc3)c2=O)cc1	nt	1	1%	2%	-3%	5%
Cc1ccc(-c2cc(-c3ccc4c(c3)OCO4)c(C#N)c(N)n2)o1	11	-3	8%	0%	35µM*	16%
OC(COCC1COc2ccccc2O1)CN1CCN(c2ccccn2)CC1 (stereo not drawn)	-24	75*!	2%	-32%	-3%	-7%
Clc1ccc(Cl)c(OCCN2CCOCC2)c1	-52*	8	7%	-13%	-3%	15%
CCC1(CC)Cc2ccccc2-c2nc(NCCCO)[nH]c(=O)c21	4	-2	6%	-7%	nt	11%
CCc1nc2c(OCCn3cccc3)cccn2c1N(C=O)Cc1ccccc1	-13	45*	-4%	-24%	-1%	-1%
Cc1ccsc1/C=C1/C(=O)NN(c2ccccc2)C1=O	?	-8	1%	?	nt	6%
NCCCC[C@H](NC(=O)[C@@H]1CCCN1C(=O)[C@@H]1CSSC[C@H](N)C(=O)N[C@@H](Cc2ccccc2)C(=O)N[C@@H](Cc2ccccc2)C(=O)N[C@@H](CCC(N)=O)C(=O)N[C@@H](CC(N)=O)C(=O)N1)C(=O)NCC(N)=O	nt	-2	nt	nt	nt	nt
CCOC(=O)c1sc(NC(=O)/C=C/c2cnn(CC)c2C)c(C(=O)OCC)c1C	16	36*	?	1%	?	9%
COc1cc(OC)c(OC)cc1CNC(=O)c1cccc(S(=O)(=O)N2CCc3ccccc3C2)c1	13	9	-4%	-14%	-4%	-4%
O=C(CCN1CCN(c2ccccc2)CC1)c1ccc(Br)cc1	-60*	-3	10%	4%	-3%	-6%
CCOC(=O)c1sc(N2C(=O)c3oc4ccc(F)cc4c(=O)c3C2c2cccc(OC)c2)nc1C (stereo not drawn)	nt	4	nt	23%	2%	9%
O=C(Nc1ncc2c(n1)-c1ccccc1CC2)c1ccc(Cl)cc1	-12	-33	-3%	?	28µM*	-8%
C=CCNC(=S)N/N=C/c1ccc(C)cc1C	-13	-2	0%	?	-1%	?
Cc1cc(=O)n(Cc2ccc(F)cc2Cl)c2c1c(C)nn2C	nt	26	nt	26%	-2%	-12%
Cc1sc(NC(=O)c2ccco2)c(C(c2ccccc2)N2CCC(C)CC2)c1C (stereo not drawn)	-11	-7	0%	6.3µM*	28µM*	-12%
CC(C(=O)Nc1cccc([N+](=O)[O-])c1)N1CCN(C/C=C/c2ccccc2)CC1 (stereo not drawn)	?	-5	11%	10µM*	-5%	-28%
O=C(C[n+]1cccc(CNC(=O)c2ccc(OC(F)F)cc2)c1)Nc1cc(C(F)(F)F)ccc1Cl	-64*	-24	-4%	1%	-3%	-16%
COc1ccc(S(=O)(=O)N2CCCC2C(=O)Nc2nnc(-c3cccnc3)s2)cc1 (stereo not drawn)	4	7	-1%	-118%	28µM*	-16%
SMILES	DRD3 antagonist	DRD3 agonist	GLP-1R agonist	GLP1R inv ag	ClpP mod	HEK293 tox
CCN(CC)S(=O)(=O)c1ccc(NC(=O)CCc2c(C)nc3cc(-c4ccc(Cl)cc4)nn3c2C)cc1	nt	1	nt	3%	16µM*	4%
Cc1ccnc2c(O)cccc12	nt	nt	nt	nt	1%	nt
COc1ccccc1N(C)S(=O)(=O)c1ccc(Cl)c(C(=O)OCc2c(C)noc2C)c1	4	-2	17%	10µM*	nt	3%
COc1ccc(CNC(=O)CCN2C(=S)NC(C)(C)CC2C)cc1 (stereo not drawn)	1	3	1%	-5%	-10%	15%
Cc1ccc(-n2ncc3c(N4CCN(Cc5ccccc5)CC4)ncnc32)cc1C	nt	33*	nt	-9%	?	3%
Clc1ccc(Cl)c(OCc2cc(-c3ccccc3Cl)on2)c1	11	3	10%	7%	14µM*	-3%
CCCSc1nc(N)c2c3c(sc2n1)CN(C)CC3	-2	-22	21%	-18%	?	0%
CCc1ccc(-c2nc(CN3CCC(C(=O)N4CCN(c5ccccn5)CC4)CC3)c(C)o2)cc1	-22	-4	0%	-2%	?	?
CC(NC(=O)CCCN1C(=O)CCn2nc(-c3cn(C)c4ccccc34)cc21)c1ccccc1 (stereo not drawn)	nt	-2	nt	-26%	?	-27%
COC(=O)c1c(NC(=O)C2COc3ccccc3O2)sc2c1CCN(Cc1ccccc1)C2 (stereo not drawn)	-5	3	2%	?	20µM*	-7%
Cc1ccc(C(NC(=O)C2CCN(CCCOc3ccccc3)CC2)c2ccccn2)cc1 (stereo not drawn)	-115*	-12	-9%	?	0%	-5%
CCCCC(=O)NNC(=S)NC(=O)CCC	-58*	1	-12%	6%	-1%	0%
CCCCOc1ccc(C(=O)NCCN2CCC(n3c(=O)[nH]c4ccccc43)CC2)cc1	-60*	-11	-4%	-17%	2%	-2%
Cc1ccc(NC(=O)CN(C)C(=O)c2ccc(Cl)nc2)cc1	-84*	-16	4%	1%	nt	16%
CNC(=O)c1c(C)[nH]c(=S)c(C#N)c1-c1ccco1	8	10	-2%	17%	-3%	-11%
O=C(c1ccccc1)N1N=C(c2ccc(F)cc2)CC1c1ccc(F)cc1 (stereo not drawn)	-5	3	23%	10µM*	nt	-3%
Cc1cc(S(=O)(=O)Nc2cc3c(cc2NCc2ccccc2)n(C)c(=O)n3C)ccc1F	nt	-4	nt	0%	4%	-14%

Assay outcomes: PubChem, National Center for Advancing Translational Sciences (NCATS)
